Drawing on PubChem BioAssay (NCATS), this text covers Potency for 18 molecules.

Molecules are shown by their SMILES. Records with an inconclusive call do not appear. A call without a number means that no potency is given here. Active and inactive are the calls of the source. Calls come from the whole dose curve; as a rule, active = well fitted curve in the direction sought with a large enough effect; inconclusive = small, poorly fitted or top-dose-only effect, or another doubt; inactive = no such curve, though single readings can be large; an effect the other way counts as inactive or inconclusive. Where a SMILES comes first, the peptide text is derived from it. [ ]: non-standard residue; d: D form. pGlu = O=C1CC[C@@H](C(=O)O)N1; Thz = O=C(O)[C@@H]1CSCN1

One assay in a line: S16 Schwann cell viability assay (CellTiter-Glo assay) (AID 624031).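 Note: cellular ATP luminescence as a viability measure; nearly all actives have a fitted effect of over 70% in size.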 The following applies: S16 rat Schwann cells viability, 24 h; series mostly up to 57.5 µM. In short, it runs like this:
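Native S16 Schwann cells (rat), serum-containing medium, overnight attachment then 24 h drug exposure at 37 °C/5% CO2. CellTiter-Glo ATP signal; normalized to cell-free and vehicle wells.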
Consider `CC(=O)[C@]1(O)Cc2c(O)c3c(c(O)c2[C@@H](O[C@H]2C[C@H](N)[C@H](O)[C@H](C)O2)C1)C(=O)c1c(O)cccc1C3=O`, for which the Potency entry was “inactive”.
Same read-out and setting: to `Clc1ccccc1-c1nc(-c2ccncc2)no1` belongs “inactive”; to `COc1cc(/C=C/C(=O)N2CCN(CC(=O)N3CCCC3)CC2)cc(OC)c1OC`, “inactive”.
`CC1(C)C[C@@H]1C(=O)N/C(=C\CCCCSC[C@H](N)C(=O)O)C(=O)O`: the Potency entry is “inactive”.
On the same count and under the same terms, to `O=C(O)Cc1ccc(-c2ccccc2)cc1` belongs “inactive”; to `COc1ccc(/C=C/C(=O)Nc2ccccc2C(=O)O)cc1OC`, “inactive”.
On the same count and under the same terms, to `CCCCCC[C@@H](O)C/C=C\CCCCCCCC(=O)O` belongs “inactive”.
Still for that read-out and setting: to `CCCSc1ccc2nc(NC(=O)OC)[nH]c2c1` belongs “inactive”; to `Oc1c(Br)cc(Br)c2cccnc12`, “inactive”.
In the case of `O=C1CC[C@@H](C(=O)N2CSC[C@H]2C(=O)O)N1` ([pGlu]-[Thz]-OH), the Potency result is “inactive”.
The same measure, in the same setting: to `N=c1ccn2c(n1)O[C@H]1[C@H](O)[C@@H](CO)O[C@H]12` belongs “inactive”; to `CN1[C@@H](CC(=O)c2ccccc2)CCC[C@H]1C[C@H](O)c1ccccc1`, “inactive”.
Same read-out and setting: to `CN1CCN(c2cc3c(nn2)Oc2ccccc2N3C)CC1` belongs “inactive”; to `C[S+](CC[C@H](N)C(=O)O)C[C@H]1O[C@@H](n2cnc3c(N)ncnc32)[C@H](O)[C@@H]1O` (stereo partly specified), “inactive”.
Take `Nc1ccc(C(=O)O)c(O)c1`: the Potency result was “inactive”.
In the case of `CC1(C)S[C@@H]2[C@H](NC(=O)[C@H](NC(=O)N3CCN(S(C)(=O)=O)C3=O)c3ccccc3)C(=O)N2[C@H]1C(=O)O`, the Potency entry was “inactive”.
Turning to `C=C(Nc1ccc(OCC)cc1)Nc1ccc(OCC)cc1`, the Potency result was “inactive”.

The next assay in a line: S16 Schwann cell PMP22 intronic element firefly luciferase assay (AID 624032). Note: nearly all actives have a fitted effect of over 30% in size. Note: potency is the fitted concentration of half-maximal effect. The following applies: S16 rat Schwann cells, PMP22 element FLuc, 24 h; series mostly up to 57.5 µM. The method, boiled down:
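Rat S16 Schwann cells stably carrying a PMP22 intronic element-driven Fluc reporter were seeded overnight, then exposed to compounds for 24 h at 37 °C. Luminescence was normalized to PTC124 (positive control) and DMSO (0% activity).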
With `Clc1ccccc1-c1nc(-c2ccncc2)no1`, the Potency entry is “inactive”.
Regarding `COc1cc(/C=C/C(=O)N2CCN(CC(=O)N3CCCC3)CC2)cc(OC)c1OC`, the Potency result was “inactive”.
Turning to `CC1(C)C[C@@H]1C(=O)N/C(=C\CCCCSC[C@H](N)C(=O)O)C(=O)O`, the Potency entry was “inactive”.
On to `O=C(O)Cc1ccc(-c2ccccc2)cc1`, for which the Potency result was “inactive”.
On the same count and under the same terms, to `COc1ccc(/C=C/C(=O)Nc2ccccc2C(=O)O)cc1OC` belongs “inactive”; to `CCCCCC[C@@H](O)C/C=C\CCCCCCCC(=O)O`, “inactive”; to `Oc1c(Br)cc(Br)c2cccnc12`, “inactive”.
The same measure, in the same setting: to `O=C1CC[C@@H](C(=O)N2CSC[C@H]2C(=O)O)N1` ([pGlu]-[Thz]-OH) belongs “inactive”; to `N=c1ccn2c(n1)O[C@H]1[C@H](O)[C@@H](CO)O[C@H]12`, 14.4 µM (active).
On the same count and under the same terms, the value for `CN1[C@@H](CC(=O)c2ccccc2)CCC[C@H]1C[C@H](O)c1ccccc1` was “inactive”; that for `CN1[C@@H]2CC[C@H]1CC(OC(c1ccccc1)c1ccccc1)C2` (stereo partly specified) was “inactive”.
In the case of `Nc1ccc(C(=O)O)c(O)c1`, the Potency entry was “inactive”.
The same measure, in the same setting: the value for `CC1(C)S[C@@H]2[C@H](NC(=O)[C@H](NC(=O)N3CCN(S(C)(=O)=O)C3=O)c3ccccc3)C(=O)N2[C@H]1C(=O)O` was “inactive”; that for `C=C(Nc1ccc(OCC)cc1)Nc1ccc(OCC)cc1` was “inactive”.
